Among the data in PubChem BioAssay are growth inhibition, inhibition and outcome values, retold here.

For orientation: inhibition means the drop in the measured response relative to a control, in per cent.

Values without a mark were called inactive. For some of these results: Results with a measured potency or affinity are listed apart. Active and inactive are the calls of the source. Unless noted, the rule behind the calls is not given here.

Assay [1] in a line: antimalarial activity against Dd2 strain (AID 2302;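 active = growth inhibition above 50% at the single 2 µM test dose, taken to imply half-maximal potency below 2 µM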;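 note: 0% = DMSO untreated growth and 100% = chloroquine plus artemisinin killed control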). Particulars: P. falciparum Dd2 in RBCs, LDH growth readout, 72 h; at 2 µM; active compounds read high.
Assay [2] can be described thus: human hepatoma cell viability loss – ATP luminescence, cytotoxicity control for P. falciparum antimalarial project, primary screen (AID 2303;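 active = inhibition above 50%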;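 note: 0% = DMSO wells and 100% = digitonin-killed cells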). The note with it: HepG2 viability, 24-48 h, at 10 µM, active compounds read high.
Assay [3] addresses L-lactate dehydrogenase (Plasmodium falciparum (isolate CDC / Honduras)) (UniProt Q27743). The assay is described as follows: PfLDH activity inhibition – cell lysate, 3D7 strain, counter-screen for P. falciparum growth inhibition project (AID 2304).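 Note: 0% = vehicle and 100% = reference inhibitor.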 Particulars: P. falciparum 3D7 crude extract, LDH APAD/NBT absorbance; at 2 µM; active compounds read high. Background: Counterscreens check selectivity or assay interference.

A short description of assay [4]: inhibition of 3D7 malaria parasite growth – strain 3D7 (AID 2306).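 Note: 0% = DMSO wells and 100% = chloroquine plus artemisinin control wells.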 Particulars: P. falciparum 3D7 erythrocytic growth, LDH absorbance, 72 h; at 2 µM; active compounds read high.
Assay [5] addresses Calcium-dependent protein kinase 1 (Plasmodium falciparum (isolate 3D7)) (UniProt P62344). The assay is described as follows: PfCDPK1 kinase inhibitors, biochemical, TCAMS library (AID 1159585; cut-off not given, nearly all actives have IC50 up to about 0.98 µM;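 note: inhibitors leave more ATP so luminescence rises with inhibition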). Particulars: recombinant PfCDPK1, Kinase-Glo ATP depletion luminescence. A general note: In Kinase-Glo more light means more ATP remaining.
Assay [6] deals with Plasmodium falciparum protein kinase 6 (PK6, PF3D7_1337100) (UniProt Q8IDW1). Put plainly: PfPK6 kinase inhibitors, biochemical, TCAMS library (AID 1159586). Particulars: recombinant PfPK6, Kinase-Glo ATP depletion luminescence.
Assay [7] addresses Protein kinase 7 (PK7), Plasmodium falciparum 3D7 (PF3D7_0213400) (UniProt Q7YTF7). Put plainly: inhibition of Plasmodium PK7 catalytic activity – biochemical, TCAMS antimalarial set, Kinase-Glo luminescence (AID 1159587). The note with it: recombinant PfPK7, Kinase-Glo ATP depletion luminescence.
Assay [8] has as its target Calcium-dependent protein kinase 4 (Plasmodium falciparum (isolate 3D7)) (UniProt Q8IBS5). The assay is described as follows: PfCDPK4 kinase inhibitors, biochemical, TCAMS library (AID 1159588; cut-off not given, nearly all actives have IC50 up to about 0.91 µM). The note with it: recombinant PfCDPK4, Kinase-Glo ATP depletion luminescence.

Chain of Calcium-dependent protein kinase 4 (Plasmodium falciparum (isolate 3D7)) (Q8IBS5 whole entry, looked up): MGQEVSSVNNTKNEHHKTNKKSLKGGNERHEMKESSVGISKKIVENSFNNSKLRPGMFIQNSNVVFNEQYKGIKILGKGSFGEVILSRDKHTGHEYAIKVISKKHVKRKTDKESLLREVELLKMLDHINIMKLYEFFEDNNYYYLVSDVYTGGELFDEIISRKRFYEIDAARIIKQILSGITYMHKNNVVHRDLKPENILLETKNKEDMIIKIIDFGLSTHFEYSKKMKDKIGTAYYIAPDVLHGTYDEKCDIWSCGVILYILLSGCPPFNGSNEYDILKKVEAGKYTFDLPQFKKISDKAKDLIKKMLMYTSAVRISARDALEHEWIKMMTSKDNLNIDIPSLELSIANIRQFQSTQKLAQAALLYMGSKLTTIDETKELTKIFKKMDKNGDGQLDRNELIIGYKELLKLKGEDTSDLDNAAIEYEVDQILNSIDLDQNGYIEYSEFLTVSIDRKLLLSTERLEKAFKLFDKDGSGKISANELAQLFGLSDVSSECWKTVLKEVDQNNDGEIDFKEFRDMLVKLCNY
Chain of Calcium-dependent protein kinase 1 (Plasmodium falciparum (isolate 3D7)) (P62344 whole entry, looked up): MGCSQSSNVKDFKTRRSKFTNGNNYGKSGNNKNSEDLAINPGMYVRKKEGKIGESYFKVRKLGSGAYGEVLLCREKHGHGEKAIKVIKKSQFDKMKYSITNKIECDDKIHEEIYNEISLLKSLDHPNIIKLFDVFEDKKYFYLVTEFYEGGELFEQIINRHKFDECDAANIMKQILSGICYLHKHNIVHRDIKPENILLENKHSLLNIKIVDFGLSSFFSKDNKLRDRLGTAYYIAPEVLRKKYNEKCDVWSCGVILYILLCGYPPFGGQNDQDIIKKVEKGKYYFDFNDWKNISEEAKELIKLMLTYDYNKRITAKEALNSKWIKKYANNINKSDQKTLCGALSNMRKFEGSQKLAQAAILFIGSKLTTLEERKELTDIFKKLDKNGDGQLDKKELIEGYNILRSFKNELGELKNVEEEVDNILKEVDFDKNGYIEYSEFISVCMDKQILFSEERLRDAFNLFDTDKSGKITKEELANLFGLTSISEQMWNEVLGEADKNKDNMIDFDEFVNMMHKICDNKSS
Chain of L-lactate dehydrogenase (Plasmodium falciparum (isolate CDC / Honduras)) (Q27743 whole entry, looked up): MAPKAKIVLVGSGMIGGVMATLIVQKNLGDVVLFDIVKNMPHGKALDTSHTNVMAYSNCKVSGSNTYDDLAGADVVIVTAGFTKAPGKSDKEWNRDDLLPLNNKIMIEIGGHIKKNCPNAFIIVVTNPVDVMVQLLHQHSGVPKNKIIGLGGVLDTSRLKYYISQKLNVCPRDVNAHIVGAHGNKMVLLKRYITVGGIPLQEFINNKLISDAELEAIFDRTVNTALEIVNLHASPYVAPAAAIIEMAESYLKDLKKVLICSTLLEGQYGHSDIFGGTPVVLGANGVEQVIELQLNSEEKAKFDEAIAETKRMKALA
Chain of Plasmodium falciparum protein kinase 6 (PK6, PF3D7_1337100) (Q8IDW1 1-305): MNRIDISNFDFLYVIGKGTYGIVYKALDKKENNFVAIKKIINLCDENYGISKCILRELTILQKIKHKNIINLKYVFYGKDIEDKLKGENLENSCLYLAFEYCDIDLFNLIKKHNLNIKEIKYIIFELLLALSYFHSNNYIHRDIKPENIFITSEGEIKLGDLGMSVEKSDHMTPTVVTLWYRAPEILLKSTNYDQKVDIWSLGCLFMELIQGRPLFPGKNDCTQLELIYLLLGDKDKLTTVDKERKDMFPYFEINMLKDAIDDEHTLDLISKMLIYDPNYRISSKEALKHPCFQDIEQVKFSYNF
Chain of Protein kinase 7 (PK7), Plasmodium falciparum 3D7 (PF3D7_0213400) (Q7YTF7 1-343): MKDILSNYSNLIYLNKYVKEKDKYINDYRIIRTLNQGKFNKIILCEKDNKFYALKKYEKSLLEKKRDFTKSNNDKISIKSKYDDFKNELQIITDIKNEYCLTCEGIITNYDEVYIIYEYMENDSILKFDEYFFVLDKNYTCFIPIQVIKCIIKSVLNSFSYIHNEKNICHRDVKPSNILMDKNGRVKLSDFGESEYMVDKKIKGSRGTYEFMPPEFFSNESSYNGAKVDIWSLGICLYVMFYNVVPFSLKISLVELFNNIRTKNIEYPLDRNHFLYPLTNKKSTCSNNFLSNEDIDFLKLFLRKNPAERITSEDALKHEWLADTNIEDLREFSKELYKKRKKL

Consider `N#Cc1cccc(C(=O)Nc2cccc(-c3ccc(C(=O)Nc4cccnc4)cc3)c2)c1`, for which the growth inhibition in assay [1] was 10%; in assay [4], 89% (active). The inhibition in assay [2] is 39%; in assay [3], -1%. Also, the outcome in assay [5], in assay [6], in assay [7] and in assay [8] was inactive.
Turning to `COc1cc2nc(N3CCC(CNC(=O)c4ccc(OC(F)(F)F)cc4)CC3)nc(N)c2cc1OC`, the growth inhibition in assay [1] was 98% (active); in assay [4], 100% (active). The inhibition in assay [2] was 16%; in assay [3], -3%. Also, the outcome in assay [5], in assay [6], in assay [7] and in assay [8] was inactive.
Consider `C(=N\Nc1nccc2sc(-c3cccnc3)cc12)/c1cccnc1`, for which the results for the growth inhibition in assay [1] and in assay [4] were 54% (active) and 98% (active), respectively. The inhibition in assay [2] and in assay [3] was 5% throughout. In addition, the outcome in assay [5], in assay [6], in assay [7] and in assay [8] was inactive.
Regarding `O=C(Nc1ccsc1C(=O)NC1CCCCC1)c1ccc(F)cc1`, the results for the growth inhibition in assay [1] and in assay [4] were 11% and 86% (active), respectively. The inhibition in assay [2] is 3%; in assay [3], 6%. The result in assay [5], in assay [6], in assay [7] and in assay [8] was inactive.
Turning to `CSC1=NC(=Nc2c(C)cccc2C)C2(CCCCC2)N1c1ccccc1Cl`, the growth inhibition is 57% (active) in assay [1] and 95% (active) in assay [4]. The inhibition in assay [2] is 22%; in assay [3], -6%. The result in assay [5], in assay [6], in assay [7] and in assay [8] was inactive.
Regarding `CN(C)CCOc1cc(NC(=O)Nc2ccc3c(c2)CCCC3=O)ccc1I`, the growth inhibition is 31% in assay [1] and 94% (active) in assay [4]. For the same compound, the inhibition was 29% in assay [2] and -5% in assay [3]. Further, the result in assay [5], in assay [6], in assay [7] and in assay [8] was inactive.
Turning to `Oc1ccc2[nH]c(-c3cccs3)nc2c1CN1CCC(O)(c2ccccc2)CC1`, the values for the growth inhibition in assay [1] and in assay [4] were 69% (active) and 93% (active), respectively. Moreover, the inhibition in assay [2] was 10%; in assay [3], -1%. Moreover, the outcome in assay [5], in assay [6], in assay [7] and in assay [8] was inactive.
For the compound `c1ccc(CCNCc2ccc(-c3ccc(CNC4CCN(Cc5ccccc5)CC4)cc3)nc2)cc1`, the growth inhibition in assay [1] was 99% (active); in assay [4], 101% (active). Moreover, the inhibition was 34% in assay [2] and -1% in assay [3]. Besides, the result in assay [5], in assay [6], in assay [7] and in assay [8] was inactive.
`Nc1nccc(-c2ccc3c(/C=C/c4ccccc4)cnc(N)c3c2)n1`: the growth inhibition in assay [1] was 100% (active); in assay [4] it was 101% (active). The inhibition in assay [2] was 32%; in assay [3], 2%. The outcome in assay [5], in assay [6], in assay [7] and in assay [8] was inactive.
For `CCCNC(=O)Nc1cc2cc(-c3ccc(CN4CCCC4)cc3)ccc2n2c(C)nnc12`, the growth inhibition in assay [1] is 11%; in assay [4] it was 93% (active). The inhibition in assay [2] was 67% (active); in assay [3] it was 0%. For the same compound, the result in assay [5], in assay [6], in assay [7] and in assay [8] was inactive.
As to `CC(Cc1ccc(OCCN2CCN(c3cccc(Cl)c3)CC2)cc1)NCC(O)c1cccc(Cl)c1` (stereo not given), the values for the growth inhibition in assay [1] and in assay [4] were 91% (active) and 93% (active), respectively. For the same compound, the results for the inhibition in assay [2] and in assay [3] were 48% and 3%, respectively. Further, the result in assay [5], in assay [6], in assay [7] and in assay [8] was inactive.
Take `CN1CCc2cc(CN3C[C@]4(C)C[C@H]3CC(C)(C)C4)c(O)cc2C(c2ccccc2)C1` (stereo not given in full): the growth inhibition in assay [1] was 88% (active); in assay [4] it was 98% (active). In addition, the inhibition was -4% in assay [2] and -3% in assay [3]. Moreover, the outcome in assay [5], in assay [6], in assay [7] and in assay [8] was inactive.
As for `COc1ccc(C2CCN(CCCCNC(=O)c3ccc(NC(=O)c4ccc(Cl)cc4)cc3)CC2)c(OC)c1`, the values for the growth inhibition in assay [1] and in assay [4] were 95% (active) and 101% (active), respectively. The values for the inhibition in assay [2] and in assay [3] were 32% and 0%, respectively. The result in assay [5], in assay [6], in assay [7] and in assay [8] was inactive.
With `COc1ccccc1CN1CCC(NC(=O)c2ccc(-c3ccc(N(C)C)cc3)s2)CC1`, the growth inhibition is 38% in assay [1] and 90% (active) in assay [4]. Besides, the inhibition in assay [2] was 29%; in assay [3], -2%. Moreover, the outcome in assay [5], in assay [6], in assay [7] and in assay [8] was inactive.
For the compound `O=C(CNC1=NCCN1)Nc1ccc(NC(=O)Nc2ccc(NC(=O)CNC3=NCCN3)cc2)cc1`, the values for the growth inhibition in assay [1] and in assay [4] were 75% (active) and 90% (active), respectively. Moreover, the inhibition in assay [2] was -5%; in assay [3], -2%. Further, the result in assay [5], in assay [6], in assay [7] and in assay [8] was inactive.
Consider `CC(C)CC(NC(=O)c1cc2ccccc2s1)C(=O)N1CCCCCC1c1ccc(C(C)(C)C)cc1` (stereo not given), for which the growth inhibition in assay [1] is 39%; in assay [4], 91% (active). The figures for the inhibition in assay [2] and in assay [3] were 23% and -2%, respectively. Further, the result in assay [5], in assay [6], in assay [7] and in assay [8] was inactive.
`O=S(=O)(c1ccc(OC(F)(F)F)cc1)C1C[C@H]2CC[C@@H](C1)N2S(=O)(=O)c1ccc(Cl)c(C(F)(F)F)c1` (stereo not given in full): the growth inhibition was 95% (active) in assay [1] and 100% (active) in assay [4]. For the same compound, the inhibition in assay [2] was 1%; in assay [3], -5%. Further, the outcome in assay [5], in assay [6], in assay [7] and in assay [8] was inactive.
For the compound `Cc1ccc(NC(=O)c2ccc(N3CCN(c4ccncc4)CC3)cn2)cc1F`, the growth inhibition in assay [1] was 77% (active); in assay [4], 98% (active). Also, the inhibition in assay [2] and in assay [3] was 2% each time. Also, the result in assay [5], in assay [6], in assay [7] and in assay [8] was inactive.
Regarding `CC(C)(C)c1ccc(/C=C/C(=O)NCCCCCN2CCC(c3c[nH]c4ccccc34)CC2)cc1`, the growth inhibition in assay [1] is 12%; in assay [4], 91% (active). Moreover, the inhibition in assay [2] was 70% (active); in assay [3] it was 8%. Also, the outcome in assay [5], in assay [6], in assay [7] and in assay [8] was inactive.
As for `Cc1ccc(Nc2nc(NN=Cc3ccc(-c4ccc([N+](=O)[O-])cc4)o3)nc(N3CCOCC3)n2)cc1Cl`, the growth inhibition in assay [1] was 47%; in assay [4], 95% (active). In addition, the figures for the inhibition in assay [2] and in assay [3] were 12% and -1%, respectively. Besides, the outcome in assay [5], in assay [6], in assay [7] and in assay [8] was inactive.
